Source: PubChem BioAssay (NCI)
This is part of a sample that, as a whole, favours compounds with a hit. Of some 83,000 tested, about 20% had one in any assay.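 Single-concentration screen, 48 h exposure, 96-well plates. Endpoint: percent growth. Below 10 = active.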 Activity calls are given as the source filed them.

Experiments:
Experiment in all cases: NCI-60 one-dose screen, 48 h (100 = growth as untreated, 0 = no growth, -100 = all killed)
Conditions in all cases: 10 µM unless noted
SR leukemia = tested on: SR leukemia
RPMI-8226 leukemia = tested on: RPMI-8226 leukemia
OVCAR-8 ovarian = tested on: OVCAR-8 ovarian
OVCAR-5 ovarian = tested on: OVCAR-5 ovarian
OVCAR-4 ovarian = tested on: OVCAR-4 ovarian
SK-OV-3 ovarian = tested on: SK-OV-3 ovarian
IGROV1 ovarian = tested on: IGROV1 ovarian
OVCAR-3 ovarian = tested on: OVCAR-3 ovarian
HS 578T breast = tested on: HS 578T breast
NCI/ADR-RES ovarian = tested on: NCI/ADR-RES ovarian

Measured: growth

CN(C)c1nc(NCCNS(=O)(=O)c2ccc(C(=O)/C=C/c3ccc(Cl)cc3)cc2)nc(Nc2ccc(F)cc2)n1
active: SR leukemia -41.1% | RPMI-8226 leukemia -17.6% | OVCAR-8 ovarian -73.5% | OVCAR-5 ovarian -67% | OVCAR-4 ovarian -28.3% | IGROV1 ovarian -49.6% | OVCAR-3 ovarian -94.8% | NCI/ADR-RES ovarian -83.5%
inactive: SK-OV-3 ovarian 26% | HS 578T breast 25.8%

Nc1nc(C(F)(F)F)cs1
inactive: SR leukemia 101% | RPMI-8226 leukemia 115% | OVCAR-8 ovarian 105% | OVCAR-5 ovarian 113% | OVCAR-4 ovarian 108% | SK-OV-3 ovarian 101% | IGROV1 ovarian 107% | OVCAR-3 ovarian 108% | HS 578T breast 109% | NCI/ADR-RES ovarian 104%

CCCCCCCCc1ccc(S(=O)(=O)Nc2ccc(CC)cc2C(=O)O)cc1
inactive: SR leukemia 96.7% | RPMI-8226 leukemia 71.1% | OVCAR-8 ovarian 95.1% | OVCAR-5 ovarian 117% | OVCAR-4 ovarian 96% | SK-OV-3 ovarian 106% | IGROV1 ovarian 97.4% | OVCAR-3 ovarian 113% | HS 578T breast 103% | NCI/ADR-RES ovarian 96%

CCCSc1nc(NCCc2c[nH]c3ccccc23)c(C#N)c(-c2ccc(OC)cc2)n1
inactive: RPMI-8226 leukemia 23.9% | OVCAR-8 ovarian 67.9% | OVCAR-5 ovarian 82.1% | OVCAR-4 ovarian 61.2% | SK-OV-3 ovarian 90.6% | IGROV1 ovarian 91.2% | OVCAR-3 ovarian 82.3% | HS 578T breast 42.9% | NCI/ADR-RES ovarian 47.9%
active: SR leukemia 4.81%

COc1ccc(CCC2c3c(cc4c(c3OC)OCO4)CCN2C)cc1 (stereo not given)
inactive: HS 578T breast 11%
active: SR leukemia -18.2% | RPMI-8226 leukemia -28.5% | OVCAR-8 ovarian -41.7% | OVCAR-5 ovarian -16.5% | OVCAR-4 ovarian 9.34% | SK-OV-3 ovarian -37.6% | IGROV1 ovarian -52.4% | OVCAR-3 ovarian -21.2% | NCI/ADR-RES ovarian -54.5%

CC12CC[C@@H]3[C@]4(C)COC(c5cn[nH]c5-c5cccc(Cl)c5)O[C@@H]4CC[C@@]3(C)[C@@H]1CC(C1=CCOC1=O)O2 (stereo not given in full)
inactive: SR leukemia 29.7% | RPMI-8226 leukemia 13.8% | OVCAR-8 ovarian 38.7% | OVCAR-5 ovarian 61.7% | OVCAR-4 ovarian 29.1% | SK-OV-3 ovarian 62.4% | IGROV1 ovarian 49.8% | OVCAR-3 ovarian 44.5% | HS 578T breast 46.8% | NCI/ADR-RES ovarian 31.1%

COc1ccc(C2=NN(C(C)=O)C(c3ccc(OCc4ccc(Cl)cc4)c(OC)c3)C2)cc1OC (stereo not given)
inactive: SR leukemia 52.4% | RPMI-8226 leukemia 37% | OVCAR-8 ovarian 43.5% | OVCAR-5 ovarian 79.8% | OVCAR-4 ovarian 29.4% | SK-OV-3 ovarian 84.9% | IGROV1 ovarian 49% | OVCAR-3 ovarian 41.4% | HS 578T breast 56.3% | NCI/ADR-RES ovarian 56.1%

Cc1ccc(Cc2cnc(NC(=O)c3ccc(/C=C4\SC(=S)N(C)C4=O)cc3)s2)cc1
inactive: SR leukemia 30% | RPMI-8226 leukemia 31.4% | OVCAR-8 ovarian 35.3% | OVCAR-5 ovarian 34.3% | OVCAR-4 ovarian 48.2% | SK-OV-3 ovarian 29.3% | IGROV1 ovarian 33% | HS 578T breast 39.2%
active: OVCAR-3 ovarian 3.26% | NCI/ADR-RES ovarian -28.5%

COC(OC)C1=C(C)OC(N)=C(C#N)C12C(=O)Nc1ccccc12 (stereo not given)
inactive: SR leukemia 73% | RPMI-8226 leukemia 94.3% | OVCAR-8 ovarian 91.9% | OVCAR-5 ovarian 112% | OVCAR-4 ovarian 101% | SK-OV-3 ovarian 111% | IGROV1 ovarian 92% | OVCAR-3 ovarian 101% | HS 578T breast 95.4% | NCI/ADR-RES ovarian 99.2%

C#CCOc1cc(N(CC)CC)ccc1C(C(=O)NC(C)(C)C)N(C(=O)C1CCc2cc(F)ccc2O1)c1ccccc1F (stereo not given)
inactive: SR leukemia 16.3% | RPMI-8226 leukemia 18% | OVCAR-8 ovarian 31.7% | OVCAR-5 ovarian 57.7% | OVCAR-4 ovarian 43.4% | SK-OV-3 ovarian 39.6% | IGROV1 ovarian 54% | OVCAR-3 ovarian 33.1% | HS 578T breast 68.7% | NCI/ADR-RES ovarian 42.5%

Brc1ccc(-c2n(Cc3ccc4ccccc4c3)c(-c3ccccc3)c(-c3ccccc3)[n+]2Cc2ccc3ccccc3c2)cc1
active: SR leukemia -36.8% | RPMI-8226 leukemia -38% | OVCAR-8 ovarian -77.4% | OVCAR-5 ovarian -100% | OVCAR-4 ovarian -83.3% | SK-OV-3 ovarian -96.7% | IGROV1 ovarian -81.7% | OVCAR-3 ovarian -79% | HS 578T breast -46.3% | NCI/ADR-RES ovarian -78.2%

CC(=O)c1c(N)c(C#N)cn1-c1ccc(Cl)cc1Cl
inactive: SR leukemia 90.8% | RPMI-8226 leukemia 105% | OVCAR-8 ovarian 98.2% | OVCAR-5 ovarian 100% | OVCAR-4 ovarian 106% | SK-OV-3 ovarian 89.1% | IGROV1 ovarian 96.5% | OVCAR-3 ovarian 120% | HS 578T breast 110% | NCI/ADR-RES ovarian 108%

CC1(C)CC[C@]2(C(=O)Nc3ccc(F)cc3)CC[C@]3(C)C(=CCC4[C@@]5(C)C[C@@H](O)[C@H](O)[C@@](C)(CO)C5CC[C@]43C)C2C1 (stereo not given in full)
active: SR leukemia 1.68% | RPMI-8226 leukemia 0.573%
inactive: OVCAR-8 ovarian 48.1% | OVCAR-5 ovarian 32.6% | OVCAR-4 ovarian 49.4% | SK-OV-3 ovarian 24.8% | IGROV1 ovarian 63.5% | OVCAR-3 ovarian 58% | HS 578T breast 45.5% | NCI/ADR-RES ovarian 43%
